Results filed as inconclusive are left out. Values without a mark were called inactive. Calls follow the shape of the dose curve; as a rule, active = well fitted cell-killing curve with a large enough effect; inconclusive = small, poorly fitted or top-dose-only effect, or effect the other way; inactive = flat fitted curve, though single readings scatter.
The compounds below were run on OV90 (assay: Primary qHTS to identify gynecologic anti-cancer compounds using libraries of approved drugs and bioactive compounds (AID 1345084; also: nearly all actives have a fitted effect of over 55% in size)). Settings: Gynecologic cancer cell panel viability, ATPlite luminescence, 48 h; series mostly up to 57.5 µM; activity change, negative = cytotoxicity: at the top concentration.
Method in brief: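 Cells, 1,000 per well, plated 16 h, then exposed 48 h at 37 C to compounds. Viability by ATPlite luminescence after 15 min at room temperature.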
`CC(C)C(=O)O[C@@H]1[C@@H](O)[C@@H](O[C@H]2O[C@H](CO)[C@@H](O)[C@H](O)[C@H]2O)O[C@H](CO)[C@H]1O` was tested, and the “activity change, negative = cytotoxicity” value was 8.61% [at 25.3 µM].
`C=C(C(=O)O)[C@@H]1CC=C2CCC[C@H](C)[C@@]2(C)C1` was tested, and the “activity change, negative = cytotoxicity” value was -1.69%.
For `CC1(C)CC[C@]2(C(=O)O)CC[C@]3(C)C(=CCC4[C@@]5(C)CCC(O[C@@H]6OC[C@H](O)[C@H](O)[C@H]6O[C@@H]6O[C@H](CO)[C@@H](O)[C@H](O)[C@H]6O)[C@@](C)(CO)C5CC[C@]43C)[C@@H]2C1` (some centres not stated), the “activity change, negative = cytotoxicity” value was 4.18% [at 25.3 µM].
`CNc1nc(Nc2cnn([C@H]3CCN(C4COC4)C[C@@H]3F)c2Cl)ncc1C(F)(F)F` was tested, and the “activity change, negative = cytotoxicity” value was -17.4%.
With `CCCCNC(=O)[C@@H]1Cc2ccccc2N1C(=O)[C@@H](N)CC` the “activity change, negative = cytotoxicity” value was 3.69%.
`Cc1coc2c1CC1OC1(C)CCC1OC1(C)C2` (configuration not stated) was tested, and the “activity change, negative = cytotoxicity” value was 5.16%.
`COC(=O)C1C(CC(C)=O)C=CC(O)C12Oc1cc(C)cc(O)c1C2=O` (configuration not stated) was tested, and the “activity change, negative = cytotoxicity” value was -5.85% [at 38.5 µM].
For `CCOC(=O)[C@H]1O[C@@H]1C(=O)N[C@@H](CC(C)C)C(=O)NCCC(C)C`, the “activity change, negative = cytotoxicity” value was -16.8%.
In the case of `C=C1CCC2C(C)(C)C(O)CCC2(C)C1CCC(C)CCOC(=O)CCC(=O)O` (configuration not stated), the “activity change, negative = cytotoxicity” value is reported as -1.4% [at 25.3 µM].
`CC1CCC2(C(=O)OC3OC(CO)C(O)C(O)C3O)CCC3(C(=O)O)C(=CCC4C5(C)CCC(OC6OC(C)C(O)C(O)C6O)C(C)(C)C5CCC43C)C2C1C` (configuration not stated) was tested, and the “activity change, negative = cytotoxicity” value was -3.71% [at 25.3 µM].
With `COC1CC(=O)C23C(=O)NC(CC(C)C)C2C(C)C(C)=CC3/C=C(\C)CCC1O` (configuration not stated) the “activity change, negative = cytotoxicity” value was -2.42% [at 25.3 µM].
`C[C@@H]1O[C@@H](O[C@H]2[C@H](OC(=O)[C@]34CCC(C)(C)C[C@H]3C3=CCC5[C@@]6(C)C[C@H](O)[C@H](O[C@@H]7O[C@H](CO[C@@H]8OC[C@H](O)[C@H](O)[C@H]8O)[C@@H](O)[C@H](O)[C@H]7O)C(C)(C)C6CC[C@@]5(C)[C@]3(C)C[C@H]4O)OC[C@@H](O)[C@@H]2O)[C@H](O)[C@H](O[C@@H]2OC[C@](O)(CO)[C@H]2O)[C@H]1O[C@@H]1OC[C@H](O)[C@H](O[C@@H]2OC[C@@H](O)[C@H](O)[C@H]2O)[C@H]1O` (some centres not stated) gave an activity change, negative = cytotoxicity of -1.75% [at 6.55 µM].

Reference: PubChem BioAssay (NCATS)
% is scaled to controls: 0 for no effect and ±100 for the full control effect.
